From PubChem BioAssay (NCI)
About 83,000 compounds went through this panel and 20% of them were active in at least one assay; those are over-represented in the sample as a whole.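 Growth was measured after 48 h exposure to one concentration of compound in 96-well plates. Values under 10 count as active.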 Unmarked numbers belong to inactive results. Active and inactive are the calls of the source.

Key:
Test in all cases: NCI-60 one-dose screen, 48 h (100 = growth as untreated, 0 = no growth, -100 = all killed)
Settings in all cases: 10 µM unless noted
NCI-H23 lung = tested on: NCI-H23 lung
NCI-H226 lung = tested on: NCI-H226 lung
NCI-H322M lung = tested on: NCI-H322M lung
HOP-62 NSCLC = tested on: HOP-62 NSCLC
NCI-H460 lung = tested on: NCI-H460 lung
HOP-92 NSCLC = tested on: HOP-92 NSCLC
NCI-H522 lung = tested on: NCI-H522 lung
A549/ATCC NSCLC = tested on: A549/ATCC NSCLC
786-0 renal = tested on: 786-0 renal
COLO 205 colon = tested on: COLO 205 colon

Compound	growth (NCI-H23 lung)	growth (NCI-H226 lung)	growth (NCI-H322M lung)	growth (HOP-62 NSCLC)	growth (NCI-H460 lung)	growth (HOP-92 NSCLC)	growth (NCI-H522 lung)	growth (A549/ATCC NSCLC)	growth (786-0 renal)	growth (COLO 205 colon)
O=C(Nc1ccccc1[N+](=O)[O-])c1ccc(Cl)c(Cl)c1	86.6%	79.9%	101%	102%	93.4%	69.7%	69.9%	104%	105%	110%
COc1cnc2c(c1)C(=O)c1c-2n(CCCCl)c(=O)c2ccncc12	58%	69.5%	78.4%	58.2%	18.6%	110%	26.7%	69.3%	83.6%	19.7%
Cc1nc2c(c(=O)[nH]1)C(c1ccccc1)c1ccc3ccccc3c1O2 (stereo not given)	50.4%	62.5%	59.1%	20.2%	20.5%	24.7%	-31.4% (active)	40.2%	25%	72.9%
COc1ccc(/C=C2\CN(C(=O)C(Cl)Cl)C/C(=C\c3ccc(OC)cc3)C2=O)cc1	-36.9% (active)	61.3%	4.8% (active)	40.5%	-34.5% (active)	-3.88% (active)	14.9%	4.79% (active)	-48.4% (active)	-34.2% (active)
C=C1C(=O)O[C@H]2[C@H]1CC/C(COC(=O)/C=C\C(=O)NCc1ccc(Cn3c(=O)sn(CCCl)c3=O)cc1)=C\CC[C@@]1(C)O[C@@H]21	86.9%	102%	104%	116%	101%	115%	-64.4% (active)	111%	83.4%	34.8%
O=c1c2c3c(sc2n2c(-c4cc(-c5ccccc5)no4)nnc2n1Cc1ccccc1)CCCC3	86.4%	97.6%	97.1%	92.5%	86%	76.5%	55.2%	49.9%	87.6%	96.4%
C=C(C)[C@@H]1CC[C@]2(C(=O)N3CCN(C)CC3)CC[C@]3(C)[C@H](CC[C@@H]4[C@@]5(C)CC[C@H](OC(=O)c6ccccc6C(=O)O)C(C)(C)[C@@H]5CC[C@]43C)[C@@H]12	99.9%	99.4%	101%	98%	103%	102%	84.2%	104%	101%	111%
CCNC(=O)Oc1ccc(/C(=C(/CC)Cc2ccccc2)c2ccc(OCCN3CCCC3)cc2)cc1	101%	99.4%	91%	83.2%	94.1%	62.1%	100%	98.4%	91.2%	102%
CCN(CC)c1ccc(CNc2cc(C)nc3ccccc23)cc1	26.9%	56.2%	80.3%	77.1%	58.2%	49.6%	53.5%	72.7%	79.1%	1.94% (active)
CSC1=Nc2c(c(C)c(-c3ccccc3)n2CCCC(=O)O)C2=NC(=O)C[C@H](C)N12	105%	110%	102%	89.7%	102%	94.3%	93%	101%	102%	119%
COc1cccc(/C=C/C(=O)c2cccc(Nc3nc(Nc4ccccc4)nc(Nc4ccccc4)n3)c2)c1	82.2%	94.2%	86.6%	79.2%	91.9%	17.7%	85.6%	68.5%	89%	87.5%
Cc1[nH]c(C2CC(c3ccc(C(F)(F)F)c(F)c3)=NN2c2ccccc2)c(C)c1C(=O)NCC(F)(F)F (stereo not given)	89%	77.2%	88%	91.4%	94.2%	113%	89.5%	84.8%	90.7%	93.7%
CCCC(CC)(C(=O)Nc1ccc2nc(C)cc(N)c2c1)C(=O)Nc1ccc2nc(C)cc(N)c2c1	94.1%	97.8%	108%	107%	106%	117%	92%	98.3%	103%	114%
CN1CCN(C(=O)C(C)(C)c2ccc(C(=O)Nc3cn4cc(-c5ccncc5)ccc4n3)cc2)CC1	10.1%	9.69% (active)	17%	4.05% (active)	10.8%	3.02% (active)	-1.24% (active)	10.2%	-19.9% (active)	2.48% (active)
COc1ccc(Cn2cc(C(=O)N=Nc3c(O)[nH]c4c(C)cccc34)nn2)cc1	89.1%	75.1%	89.6%	106%	73.1%	51.3%	77.5%	85.3%	43.5%	108%
Cc1ccc(C(=O)c2ccc(CC(=O)N=Nc3c(O)[nH]c4ccc(Br)cc34)n2C)cc1	76.1%	77.9%	92%	89.6%	104%	106%	84.1%	87.2%	97.6%	106%
CCNc1nc(O)c(/C=C2\C=Nc3ncccc32)s1	-7.87% (active)	10.8%	5.83% (active)	-26.5% (active)	2.41% (active)	4.42% (active)	-28.6% (active)	11.1%	3.02% (active)	-33.3% (active)
CC/C=C\C[C@H](O)C/C=C1/C(=O)C=C[C@@H]1C/C=C\CCCC(=O)O	79.9%	83.1%	85.6%	96.9%	64.8%	75.2%	-10.7% (active)	75.9%	68.5%	65.4%
COC(=O)c1nc(-c2ccccc2)oc1S(=O)(=O)NCC(c1ccc(Cl)cc1)N1CCOCC1 (stereo not given)	89.1%	90.7%	98.3%	96.3%	87.2%	70.9%	23.8%	90.5%	51.9%	78.1%
COc1ccc(/C(C)=C(/c2ccc(OCCCN(C)C)cc2)c2ccc(OC(=O)c3ccccc3)cc2)cc1	82.2%	102%	87%	92.3%	67.1%	52.5%	75.1%	69.4%	73%	94.4%
CS(=O)(=O)Nc1cc(-c2ccc3ncc(C#N)c(Nc4ccc(F)c(Cl)c4)c3c2)cnc1Cl	-11.7% (active)	-0.649% (active)	5.43% (active)	1.41% (active)	6.16% (active)	-1.46% (active)	-18.1% (active)	5.08% (active)	6.73% (active)	-53.5% (active)
CN1CCN(Cc2ccc(NC(=O)c3cncc(C#Cc4cnc(N)c5ncccc45)c3)cc2C(F)(F)F)CC1	22.2%	7.14% (active)	25.1%	-5.02% (active)	-35.5% (active)	7.16% (active)	9.75% (active)	10.6%	-82.3% (active)	-55.2% (active)
O=C(NNc1cnccn1)c1nc2cc(F)ccc2n2cccc12	25.4%	14.1%	18%	15%	2.78% (active)	34.9%	-2.38% (active)	11.1%	28.6%	7.25% (active)
CCOC(=O)c1c(C)c2c(n1Cc1ccccc1)CSCC2=O	4.82% [100 µM] (active)	-5.37% [100 µM] (active)	36.4% [100 µM]	-25.9% [100 µM] (active)	-21.1% [100 µM] (active)	-19.4% [100 µM] (active)	16.5% [100 µM]	20.2% [100 µM]	-11.2% [100 µM] (active)	-53.3% [100 µM] (active)
Cc1ccccc1Nc1cc(O)c2c(=O)cc(-c3ccccc3)oc2c1	45.5%	57.8%	70.5%	49.4%	8.06% (active)	86.7%	36%	35.2%	43.5%	61.8%
Cc1nc2ccccc2c(/C=C/c2ccccc2)c1C(=O)/C=C/c1ccccc1	28.7%	65.1%	43.8%	6.52% (active)	-20.8% (active)	79.6%	15.9%	23.2%	31.5%	15.7%
Cn1cc(-c2csc(-c3cn(CCCN4CCOCC4)c4ccccc34)n2)c2cccnc21	88.3%	75.7%	95.6%	97.4%	88.5%	67.7%	67.9%	79.3%	74.4%	73.9%
